Source: PubChem
Compounds with a hit are over-represented: about 2.6% of the library has one in this group of screens.
IDE inh – inhibits human insulin-degrading enzyme in HEK cells. P14735. FAbetaB cleavage, fluorescence polarization. inhibition, % at 5.59 µM. hit rate 0.41% among 320,000. AID 434962;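 active = percent inhibition above the average of all tested compounds plus 3 SD, set per screening campaign, cut at about 16% in these data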;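 also: IDE supplied by intact live HEK cells; FP after avidin binding of uncleaved biotin substrate so inhibition keeps polarization high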
IDE cell activ – boosts human insulin-degrading enzyme activity in HEK cells; hit rate 0.073% among 340,000; P14735; activation, % at 5.96 µM; FAbeta-B cleavage, fluorescence polarization; 0% vehicle, 100% cell-free pure enzyme wells; AID 493087;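 active = activation above the mean of all tested compounds plus 3 SD, set per screening campaign, cut at about 17% in these data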
Myeloid diff 2 – compounds promoting myeloid differentiation | ER-HoxA9 myeloid progenitors, lysozyme-GFP differentiation, flow cytometry | calls only at 10 µM | hit rate 1% among 360,000;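 active = normalized GFP-positive differentiation at or above the plate's own cutoff, the solvent-only control mean plus 3 SD; inconclusive = no clear call, values can overlap the other calls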;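 also: cells exposed to compound for four days before flow analysis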
TPT1 inh – blocks Candida albicans tRNA 2'-phosphotransferase; recombinant caTPT1, FP RNA substrate dephosphorylation; inhibition, % at 5 µM; hit rate 0.81% among 300,000; AID 1962;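 active = inhibition above the mean of all tested compounds plus 3 SD, set per screening campaign, cut at about 24% in these data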
CRFBP-R2 agonist – CRF-BP/CRF-R2 complex agonism; hit rate 0.46% among 350,000; HEK293 CRF-R2/CRF-BP, calcium dye fluorescence (FLIPR); percent of saturating CRF peptide response; activation, % at 13.2 µM;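 active = activation of at least 50%, plus an integration ratio under a set limit after plate pattern correction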
CRFR2-BP antag – blocks CRF-induced signaling of the CRF-BP/CRF-R2 complex. HEK293 CRF-R2/CRF-BP, CRF-induced calcium fluorescence. AID 588475. inhibition, % at 11.8 µM. hit rate 0.59% among 350,000;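 active = inhibition of the ligand-induced calcium signal above about 50% at the single tested concentration, limit read from the data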
Of the large screens only hits and unclear results are named; the others gave an inactive call.

O=C(CSc1nnc(NC(=O)c2cccc(Cl)c2)s1)NCC1CCCO1 (centres undefined)	none
CCOc1ccc(NS(=O)(=O)c2ccc(C(=O)N3CCCC(C)C3)cc2)cc1 (centres undefined)	CRFBP-R2 agonist 54.9
COc1cc2oc(=O)cc(-c3ccc(-c4ccc(C)cc4)cc3)c2c(OC)c1OC	none (no result: IDE inh, TPT1 inh)
COc1ccc(NC(=O)CSc2nnnn2-c2ccc(F)cc2)cc1	none
Cc1ccc(C)c(NC(=O)Cn2cnc3c(oc4ccccc43)c2=O)c1	CRFR2-BP antag 52.3
O=C(O)c1ccc(-c2nc(-c3ccc(Cl)cc3Cl)cs2)cc1	CRFR2-BP antag 67
Cc1cc(C)c(-c2csc(NC(=O)/C=C/c3cccs3)n2)c(C)c1	Myeloid diff 2 active
CCOC(=O)c1ccc(NC(=O)Nc2cccc(C)n2)cc1	none
CN(C)C(=O)COC(=O)c1ccccc1NC(=O)c1ccco1	Myeloid diff 2 active
O=S(=O)(c1cccc2nsnc12)N1CCCC1	none
COc1cccc(C(=O)Nc2ccccc2F)c1	none
Cc1ccc(-n2nnnc2CNC(=O)c2ccc(Br)o2)cc1C	none
CCOc1ccc(CCNS(=O)(=O)c2cc3c(cc2C)NC(=O)CO3)cc1OCC	none
CCOc1c(C)cnc2c1c(=O)n(Cc1ccc(Cl)cc1)c(=O)n2C	none
CC(C)c1ccc(C(O)P(=O)(OC2CCCCC2)OC2CCCCC2)cc1 (centres undefined)	none (no result: IDE cell activ)
Cc1ccccc1C(=O)NCC(=O)OC(C)C(=O)NCc1ccco1 (centres undefined)	none
COc1cccc(CNc2nc(NCc3ccccc3)nc3ccsc23)c1	none (no result: IDE inh, IDE cell activ, TPT1 inh, CRFBP-R2 agonist, CRFR2-BP antag)
Cc1ccc(-n2c(O)c(C=Nc3ccccc3-c3n[nH]c(=S)[nH]c3=O)c3ccccc3c2=O)c(C)c1	CRFR2-BP antag 53
CC1(C)CC(=O)C2=C(C1)N(Cc1ccco1)C(=O)C2(O)C(F)(F)F (centres undefined)	CRFR2-BP antag 94
Cc1ccc2c(c1)c1c3n2CCN=C3CCC1	Myeloid diff 2 active
COc1ccc(C2C3=C(CC(C)(C)CC3=O)Nc3c2c(=O)n(C)c(=O)n3C)cc1OC (centres undefined)	CRFR2-BP antag 113
O=C(Nc1nnc(COc2ccc(Cl)cc2)s1)c1ccc([N+](=O)[O-])cc1	none
N#Cc1c2ccc(O)cc2n2ccccc12	CRFBP-R2 agonist 72.5
CCOc1cc(/C=N/Nc2cc(C)nc(-n3nc(C)cc3C)n2)ccc1O	IDE cell activ 22.1
O=Nc1c(O)n(Cc2c(Cl)cccc2Cl)c2ccccc12	CRFBP-R2 agonist 163
O=C1CC/C=C\C[C@@H](CC(=O)N(CCO)Cc2ccccc2)C(=O)NC[C@@H](c2ccccc2)O1	none (no result: TPT1 inh)
Cc1ccc(OCC(O)Cn2c(=N)n(Cc3ccccc3)c3ccccc32)cc1 (centres undefined)	Myeloid diff 2 active
CCOC(=O)C1=C(CSc2nc(C)cc(C)c2C#N)OC(N)=C(C#N)C1c1ccccc1 (centres undefined)	none
COc1cc(/C=N/NC(=O)c2nc(C)cc(C)n2)ccc1O	CRFBP-R2 agonist 164.9
COc1ccc(C2=CC3=C(Br)C(=O)C(C)(OC(=O)c4cccs4)C(=O)C3=CO2)cc1 (centres undefined)	none
O=C(CNC(=O)N1CC(=O)Nc2ccccc21)Nc1ccc(Cl)cc1Cl	none (no result: IDE inh, IDE cell activ, TPT1 inh)
Cn1c(=O)c2[nH]c(-c3ccccc3)c(O)c2n(C)c1=O	CRFBP-R2 agonist 70
COc1ccc(N2C(=O)C3CCCN3C2c2ccc(Cl)cc2)cc1 (centres undefined)	none
CC1C2=C(CC(C)(C)CC2=O)NC2=C1C(=O)CC(C)(C)C2	CRFBP-R2 agonist 68
CCn1nc(C)cc1C(=O)N1CCCC(C(=O)c2ccccc2SC)C1 (centres undefined)	Myeloid diff 2 active
O=C1c2ccccc2C(=O)c2c(O)c(O)cc(O)c21	CRFR2-BP antag 52 (no result: TPT1 inh)
COc1ccc(C(O)P(=O)(OCCC(C)C)c2ccc(N(C)C)cc2)cc1 (centres undefined)	none
CC(C)Nc1nc(-c2ccccc2F)c2sc(-c3ccccc3)cc2n1	none (no result: IDE inh, IDE cell activ, TPT1 inh, CRFBP-R2 agonist, CRFR2-BP antag)
O=C(NC(=S)NNC(=O)c1cnccn1)c1ccc(Cl)cc1	Myeloid diff 2 active
COc1ccc(C2C3=C(CC(C)(C)CC3=O)Nc3c2c(=O)[nH]c2nc(C)nn32)cc1 (centres undefined)	Myeloid diff 2 active
O=C(CCc1nc(-c2ccccc2)no1)NCc1ccccc1CN1CCOCC1	none (no result: TPT1 inh)
O=C(CCc1ccccc1)NNC(=S)NC(=O)c1ccc(Cl)cc1	CRFBP-R2 agonist 99 (no result: IDE cell activ, Myeloid diff 2)
O=C(c1ccncc1)N1CCN(C(=O)c2ccco2)CC1	none
CCOc1ccccc1N1CCN(C(=O)c2ccncc2)CC1	none (no result: Myeloid diff 2)
COc1ccccc1N1CCN(C(=O)c2ccc(Cl)c(S(=O)(=O)NCc3ccco3)c2)CC1	Myeloid diff 2 active
COc1ccc(OC)c(-c2cc(C(=O)Nc3c(C)nn(Cc4ccccc4C)c3C)no2)c1	Myeloid diff 2 active
CN(Cc1ccccc1)N=Nc1ccccc1	none (no result: IDE inh, IDE cell activ, TPT1 inh)
CN(C)c1c([N+](=O)[O-])ncn1C	CRFR2-BP antag 54
CC1CC(C)(C)N(C(=O)CN2C(=O)c3ccccc3C2=O)c2ccccc21 (centres undefined)	CRFBP-R2 agonist 114
COC(=O)C1=CN(c2cccc(OCc3ccccc3)c2)C(N)=C(C#N)C1c1cccc(F)c1 (centres undefined)	none (no result: IDE inh, IDE cell activ, TPT1 inh, CRFBP-R2 agonist, CRFR2-BP antag)
O=C(N/N=C/c1ccc([N+](=O)[O-])s1)c1ccccc1	none
CC(C)C(=O)Nc1ccc(Cl)cc1-c1nc2ccccc2[nH]c1=O	none
CCN(C(=O)CCc1nnc2ccc(N3CCC4(CC3)OCCO4)nn12)c1ccccc1	CRFR2-BP antag 51.8
COc1ccc(Cc2nnc(NC(=O)C3CCCO3)s2)cc1 (centres undefined)	none
CCOC(=O)/C(=C\c1ccc(N2CCC(c3ccccc3)=N2)cc1)C(C)=O	CRFBP-R2 agonist 99.2 (no result: IDE inh, TPT1 inh)
O=C(CCn1c2c(c3ccccc31)CCCC2)NNC(=O)c1ccccc1C(=O)O	CRFBP-R2 agonist 55.5
Cc1ccc(NS(=O)(=O)c2ccc(C(=O)N3CC(C)OC(C)C3)cc2)cc1 (centres undefined)	CRFBP-R2 agonist 82.6
C[C@@H]1CN([C@@H](C)CO)C(=O)CCCn2nncc2CO[C@H]1CN(C)S(=O)(=O)c1cccs1	none (no result: IDE inh, IDE cell activ, TPT1 inh)
CCSc1ccc2cc(OC)ccc2[n+]1CC	Myeloid diff 2 active
